We go through eight compounds from ChEMBL document CHEMBL3988442, “University of Dundee, Small-Polar-MMV Screening Library” (2021).

Parameters in all cases: scale not given: direction of the effect not stated beside the values
The target in experiment [1] is Protein translocase subunit SecA (Escherichia coli (strain K12)) (UniProt P10408). Kind of experiment: Assay to Identify E. coli SecA ATPase Inhibitors. To be noted: 30 µM. It counts as functional.
Experiment [2] concerns the target T1, Ubiquitin-activating enzyme e1, putative (Leishmania donovani (strain BPK282A1)) (UniProt E9BSI1).
T1 sequence (whole entry): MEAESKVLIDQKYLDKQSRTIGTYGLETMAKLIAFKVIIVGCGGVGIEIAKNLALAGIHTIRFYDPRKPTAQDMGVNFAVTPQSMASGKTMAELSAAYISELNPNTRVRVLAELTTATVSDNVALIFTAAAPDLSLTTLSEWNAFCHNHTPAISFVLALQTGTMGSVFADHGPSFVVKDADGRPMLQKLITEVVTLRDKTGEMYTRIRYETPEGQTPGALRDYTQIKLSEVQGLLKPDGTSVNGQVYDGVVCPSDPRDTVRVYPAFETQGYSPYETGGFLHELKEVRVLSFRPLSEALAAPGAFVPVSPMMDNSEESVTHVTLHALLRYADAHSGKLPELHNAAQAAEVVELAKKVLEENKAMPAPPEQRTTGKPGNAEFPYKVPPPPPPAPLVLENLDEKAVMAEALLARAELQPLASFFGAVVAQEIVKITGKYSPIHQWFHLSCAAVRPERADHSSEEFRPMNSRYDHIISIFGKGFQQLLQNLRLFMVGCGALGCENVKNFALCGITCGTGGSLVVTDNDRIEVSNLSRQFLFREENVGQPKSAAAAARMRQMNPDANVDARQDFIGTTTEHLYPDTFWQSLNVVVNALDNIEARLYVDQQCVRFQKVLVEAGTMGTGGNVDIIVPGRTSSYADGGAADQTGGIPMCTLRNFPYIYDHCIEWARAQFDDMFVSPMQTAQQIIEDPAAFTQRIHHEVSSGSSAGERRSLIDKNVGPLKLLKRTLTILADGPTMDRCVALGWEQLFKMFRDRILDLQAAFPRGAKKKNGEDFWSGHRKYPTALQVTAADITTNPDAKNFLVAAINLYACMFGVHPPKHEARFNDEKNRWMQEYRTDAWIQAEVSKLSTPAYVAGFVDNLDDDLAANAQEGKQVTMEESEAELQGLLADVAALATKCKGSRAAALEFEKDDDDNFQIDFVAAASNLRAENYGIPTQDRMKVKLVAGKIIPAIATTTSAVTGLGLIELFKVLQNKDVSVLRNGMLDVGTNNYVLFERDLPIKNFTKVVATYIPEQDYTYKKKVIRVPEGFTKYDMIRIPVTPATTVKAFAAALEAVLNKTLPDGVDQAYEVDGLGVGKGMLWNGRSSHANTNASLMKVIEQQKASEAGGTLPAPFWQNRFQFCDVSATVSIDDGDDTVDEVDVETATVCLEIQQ
In words: Leishmania donovani Ubiquitin Activating Enzyme (LdE1). To be noted: 30 µM. It counts as functional.

Experiment [3] has as its target Sialic acid-binding Ig-like lectin 9 (Homo sapiens) (UniProt Q9Y336). In words: Hs-Siglec9 ALPHAscreen SOP 20170721. To be noted: 10 µM.
Experiment [4] relates to Trypanosoma cruzi. Kind of experiment: Trypanosoma cruzi phosphomannomutase and mannose-1-phosphate guanylyltransferase assay. It counts as functional. To be noted: 10 µM.
In experiment [5] the target is T2, Arginase-2, mitochondrial (Homo sapiens) (UniProt P78540).
T2 sequence (whole entry): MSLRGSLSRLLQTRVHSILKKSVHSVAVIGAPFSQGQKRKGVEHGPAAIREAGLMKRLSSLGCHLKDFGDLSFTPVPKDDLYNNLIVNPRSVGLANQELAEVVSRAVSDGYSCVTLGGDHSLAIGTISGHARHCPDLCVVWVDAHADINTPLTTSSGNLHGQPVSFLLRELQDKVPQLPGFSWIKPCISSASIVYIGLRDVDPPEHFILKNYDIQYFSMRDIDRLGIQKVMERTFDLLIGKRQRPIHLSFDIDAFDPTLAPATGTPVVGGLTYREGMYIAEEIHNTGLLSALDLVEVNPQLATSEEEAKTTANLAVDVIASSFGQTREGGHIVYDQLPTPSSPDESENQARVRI
Kind of experiment: in vitro enzyme assay to detect the production of urea directly proportional to the activity of Arginase II. Also: in the data most compounds retested in dose-response had high values. It counts as functional. The conditions noted are these: 33.3 µM.

Experiment [6] deals with T3, Proteasome subunit beta (Trypanosoma cruzi) (UniProt O96673).
T3 sequence (whole entry): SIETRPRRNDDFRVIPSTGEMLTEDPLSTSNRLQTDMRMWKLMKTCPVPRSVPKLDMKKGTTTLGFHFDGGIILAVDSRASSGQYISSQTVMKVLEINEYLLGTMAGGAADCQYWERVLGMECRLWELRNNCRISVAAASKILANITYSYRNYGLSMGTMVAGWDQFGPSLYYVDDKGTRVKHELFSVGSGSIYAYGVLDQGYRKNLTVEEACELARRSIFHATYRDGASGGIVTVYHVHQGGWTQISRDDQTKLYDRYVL
In words: Trypanosoma cruzi proteasome chymotrypsin-like activity (TcProtChymo) assay. Also: in the data most compounds retested in dose-response had high values. It counts as functional. The conditions noted are these: 9.37 µM.

For experiment [7], the species on record is Homo sapiens. Kind of experiment: To identify inhibition of the IFN signalling (Jak-Stat) pathway via expression of an eGFP reporter gene under the control of an IFN-stimulated response element (ISRE) containing MxA promoter. It counts as functional. To be noted: 30 µM.
For experiment [8], the target named is T4, Tyrosyl-tRNA synthetase, putative (Trypanosoma cruzi (strain CL Brener)) (UniProt Q4DSP6).
T4 sequence (whole entry): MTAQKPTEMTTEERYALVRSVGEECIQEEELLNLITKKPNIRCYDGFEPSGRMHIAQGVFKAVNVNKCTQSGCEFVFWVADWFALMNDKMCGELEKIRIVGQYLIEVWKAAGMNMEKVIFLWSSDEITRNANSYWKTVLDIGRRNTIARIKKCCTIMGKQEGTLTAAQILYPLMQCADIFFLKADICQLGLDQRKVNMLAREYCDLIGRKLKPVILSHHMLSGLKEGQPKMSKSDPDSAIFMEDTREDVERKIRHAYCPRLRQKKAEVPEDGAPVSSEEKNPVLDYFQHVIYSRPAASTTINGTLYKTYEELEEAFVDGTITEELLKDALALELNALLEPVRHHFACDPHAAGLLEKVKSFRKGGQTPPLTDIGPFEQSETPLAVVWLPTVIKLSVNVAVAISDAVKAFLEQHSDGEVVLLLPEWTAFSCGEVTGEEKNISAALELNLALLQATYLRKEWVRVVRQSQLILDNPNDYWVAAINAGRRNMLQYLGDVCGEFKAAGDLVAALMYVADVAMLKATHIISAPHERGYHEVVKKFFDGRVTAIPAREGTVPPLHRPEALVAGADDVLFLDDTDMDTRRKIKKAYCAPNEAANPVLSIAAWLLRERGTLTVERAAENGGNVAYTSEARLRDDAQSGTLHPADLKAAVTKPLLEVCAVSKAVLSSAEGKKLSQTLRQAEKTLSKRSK
In words: Trypanosoma cruzi tyrosyl tRNA synthetase (TcYRS) _High Tyrosine SOP. Also: in the data most compounds retested in dose-response had high values. The conditions noted are these: 30 µM. It counts as functional.

Experiment [9] addresses T4, Tyrosyl-tRNA synthetase, putative (Trypanosoma cruzi (strain CL Brener)). Kind of experiment: Trypanosoma cruzi tyrosyl tRNA synthetase (TcYRS) SOP. It counts as functional. To be noted: 30 µM.
Experiment [10] deals with Chromo domain-containing protein 1 (Saccharomyces cerevisiae (strain ATCC 204508 / S288c) (Baker's yeast)) (UniProt P32657). In words: ScCHD-1 Enzyme Inhibition Assay. Also: in the data most compounds retested in dose-response had high values. It counts as functional. The conditions noted are these: 30 µM.

SMILES strings stand for the structures. For some assays here: Measured potencies and affinities stand elsewhere.

Sequence of Sialic acid-binding Ig-like lectin 9 (Homo sapiens) (Q9Y336 whole entry): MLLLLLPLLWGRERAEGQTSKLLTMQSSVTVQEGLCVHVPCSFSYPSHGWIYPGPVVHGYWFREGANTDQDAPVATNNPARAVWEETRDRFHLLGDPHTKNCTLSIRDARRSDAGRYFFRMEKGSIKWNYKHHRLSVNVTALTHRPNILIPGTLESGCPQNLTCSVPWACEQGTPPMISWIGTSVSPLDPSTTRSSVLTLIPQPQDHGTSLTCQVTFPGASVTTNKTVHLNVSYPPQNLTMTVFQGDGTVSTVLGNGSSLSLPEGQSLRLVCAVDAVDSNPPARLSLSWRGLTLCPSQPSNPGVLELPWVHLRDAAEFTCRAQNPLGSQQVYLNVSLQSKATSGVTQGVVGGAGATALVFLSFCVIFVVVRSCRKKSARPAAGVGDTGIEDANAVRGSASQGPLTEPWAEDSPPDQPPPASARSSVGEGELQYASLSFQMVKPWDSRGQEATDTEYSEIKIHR
Sequence of Protein translocase subunit SecA (Escherichia coli (strain K12)) (P10408 whole entry): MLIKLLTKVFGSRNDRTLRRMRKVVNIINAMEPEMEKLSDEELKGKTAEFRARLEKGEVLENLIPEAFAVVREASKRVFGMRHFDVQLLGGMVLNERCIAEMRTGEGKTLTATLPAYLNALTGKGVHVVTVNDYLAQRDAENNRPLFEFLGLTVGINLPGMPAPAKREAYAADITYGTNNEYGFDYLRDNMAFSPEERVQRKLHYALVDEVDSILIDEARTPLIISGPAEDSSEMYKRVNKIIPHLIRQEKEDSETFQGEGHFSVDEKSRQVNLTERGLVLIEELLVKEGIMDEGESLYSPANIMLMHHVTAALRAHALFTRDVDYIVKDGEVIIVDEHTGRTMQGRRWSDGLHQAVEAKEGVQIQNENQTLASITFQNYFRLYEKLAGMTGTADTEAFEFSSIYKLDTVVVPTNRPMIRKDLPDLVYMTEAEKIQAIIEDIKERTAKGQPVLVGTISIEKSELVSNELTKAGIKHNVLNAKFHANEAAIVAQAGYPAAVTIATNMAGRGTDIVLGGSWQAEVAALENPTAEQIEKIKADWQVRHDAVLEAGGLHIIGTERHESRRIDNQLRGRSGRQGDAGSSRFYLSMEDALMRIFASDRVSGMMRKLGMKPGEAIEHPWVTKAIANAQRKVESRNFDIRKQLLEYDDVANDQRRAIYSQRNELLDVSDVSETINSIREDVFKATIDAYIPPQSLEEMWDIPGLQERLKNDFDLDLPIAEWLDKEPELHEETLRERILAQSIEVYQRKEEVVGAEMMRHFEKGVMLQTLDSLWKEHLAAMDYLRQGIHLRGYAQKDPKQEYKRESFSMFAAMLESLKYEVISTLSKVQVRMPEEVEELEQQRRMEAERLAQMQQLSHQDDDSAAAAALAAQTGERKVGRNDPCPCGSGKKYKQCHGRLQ
Sequence of Chromo domain-containing protein 1 (Saccharomyces cerevisiae (strain ATCC 204508 / S288c) (Baker's yeast)) (P32657 whole entry, the tested form may be a part): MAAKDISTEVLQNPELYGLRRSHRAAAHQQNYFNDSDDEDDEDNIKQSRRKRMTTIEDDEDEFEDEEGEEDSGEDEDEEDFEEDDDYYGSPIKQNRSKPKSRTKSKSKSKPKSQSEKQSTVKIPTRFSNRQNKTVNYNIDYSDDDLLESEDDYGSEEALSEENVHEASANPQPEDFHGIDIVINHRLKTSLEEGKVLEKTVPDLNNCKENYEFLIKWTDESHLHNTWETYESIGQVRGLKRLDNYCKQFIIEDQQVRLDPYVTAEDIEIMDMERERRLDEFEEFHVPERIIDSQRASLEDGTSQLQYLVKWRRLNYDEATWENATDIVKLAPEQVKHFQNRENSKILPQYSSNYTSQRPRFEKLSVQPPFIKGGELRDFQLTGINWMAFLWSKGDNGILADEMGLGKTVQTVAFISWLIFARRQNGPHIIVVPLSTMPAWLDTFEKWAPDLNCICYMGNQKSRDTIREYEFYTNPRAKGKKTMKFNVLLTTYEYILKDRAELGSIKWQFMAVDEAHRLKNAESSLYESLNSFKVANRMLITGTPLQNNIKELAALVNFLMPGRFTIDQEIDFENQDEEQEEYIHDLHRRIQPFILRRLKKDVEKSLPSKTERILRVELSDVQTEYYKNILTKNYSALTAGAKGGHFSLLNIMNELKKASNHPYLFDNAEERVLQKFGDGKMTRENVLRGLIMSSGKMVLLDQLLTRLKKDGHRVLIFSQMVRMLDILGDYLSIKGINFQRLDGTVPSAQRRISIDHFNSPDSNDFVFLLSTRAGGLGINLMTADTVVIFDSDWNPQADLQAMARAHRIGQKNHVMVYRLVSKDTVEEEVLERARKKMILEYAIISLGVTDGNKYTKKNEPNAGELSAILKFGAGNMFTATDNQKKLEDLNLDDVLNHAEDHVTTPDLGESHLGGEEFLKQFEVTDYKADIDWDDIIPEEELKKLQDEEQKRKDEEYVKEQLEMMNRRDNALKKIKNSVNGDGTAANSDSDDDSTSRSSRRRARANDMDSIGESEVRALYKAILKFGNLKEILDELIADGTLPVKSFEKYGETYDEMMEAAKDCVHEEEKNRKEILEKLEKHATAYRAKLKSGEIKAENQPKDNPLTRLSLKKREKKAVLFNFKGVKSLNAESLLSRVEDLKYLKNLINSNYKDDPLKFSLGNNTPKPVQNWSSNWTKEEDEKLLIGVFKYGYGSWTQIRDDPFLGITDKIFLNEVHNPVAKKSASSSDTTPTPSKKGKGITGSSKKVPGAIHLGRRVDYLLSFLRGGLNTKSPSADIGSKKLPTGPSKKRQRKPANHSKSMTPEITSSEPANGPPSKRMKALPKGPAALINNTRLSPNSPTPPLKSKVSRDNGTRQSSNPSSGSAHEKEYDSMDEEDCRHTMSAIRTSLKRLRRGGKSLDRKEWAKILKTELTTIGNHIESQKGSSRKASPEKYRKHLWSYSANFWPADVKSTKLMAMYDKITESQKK

On to `CC(C)CC(=O)N1C[C@@H]2CCN(c3ncccn3)C[C@@H]2C1`, for which the Percent Effect in [1] is -0.224%; in experiment [2] it was 11.7%; in experiment [3], -0.117%; in experiment [4], 0.375%; in [5], -5.02%; in [6] it was 14.2%. Besides, the Percent Effect in experiment [7] was 17.9%; in experiment [8], 0%; in experiment [9] it was -10%; in experiment [10] it was -10.7%.

In the case of `Cc1ccccc1N1CCN(C(=O)c2ccc[nH]2)C(C)C1` (stereo not given), the Percent Effect is -7.84% in experiment [1]; 2.7% in experiment [2]; 33.4% in [3]; 5.92% in [4]; -2.45% in [5]; 9.25% in experiment [6]. The Percent Effect in experiment [7] is 27.5%; in [8], 1.6%; in experiment [9], 9.76%; in experiment [10], -1.74%.

As to `Cc1ccc(-c2nc(CN3CCc4c(ncn4C)C3)cs2)o1`, the Percent Effect in experiment [1] was -4.38%; in [2], 2.56%; in [3], -16.5%; in experiment [4] it was 11.9%; in experiment [5], -6.56%; in [6], 24.3%. Further, the Percent Effect in [7] turned out to be 2.62%; in [8] it was 11%; in experiment [9] it was 18.1%; in [10], 37.3%.

Regarding `Cc1ncsc1C(=O)N(Cc1cccnc1)C1CC1`, the Percent Effect is -0.351% in [1]; 2.56% in [2]; 10% in [3]; 5.92% in experiment [4]; 4.1% in experiment [5]; -1.45% in experiment [6]. In addition, the Percent Effect in experiment [7] is 16.3%; in [8] it was 1.44%; in [9] it was 8.43%; in experiment [10], -2.14%.

Regarding `Cc1nn(C)c(N(C)C)c1CNCc1ccc(OCC(N)=O)cc1`, the Percent Effect in experiment [1] is -3.65%; in [2] it was 8%; in [3] it was 0.758%; in experiment [4] it was -2.61%; in [5], -1.33%; in [6], 13.2%. Besides, the Percent Effect in [7] was -6%; in experiment [8], 5.79%; in experiment [9], 7.69%; in experiment [10], -13.9%.

For `Cc1csc(Nc2nccnc2C2CCCN2C(=O)C(C)C)n1` (stereo not given), the Percent Effect was 1.4% in experiment [1]; 14.7% in [2]; -6.58% in experiment [3]; -4.34% in experiment [4]; -0.885% in experiment [5]; 9.69% in experiment [6]. Further, the Percent Effect is 5.46% in experiment [7], 2.12% in experiment [8], 10% in experiment [9] and -21.8% in [10].

`CC(C)c1nc(CN2CCCN(Cc3nnc(C4CC4)o3)CC2)no1`: the Percent Effect is -2.61% in [1]; 8% in experiment [2]; -2.85% in experiment [3]; -0.602% in experiment [4]; 4.43% in [5]; 17.2% in experiment [6]. The Percent Effect in experiment [7] was 14.1%; in experiment [8], 3.68%; in [9], 7.69%; in experiment [10], -9.7%.

For the compound `CC(NC(=O)NCCCn1cncn1)c1ccccc1Cl` (stereo not given), the Percent Effect in experiment [1] was 0.672%; in [2], 10.7%; in experiment [3], -2.84%; in [4], -7.63%; in experiment [5] it was 3.99%; in experiment [6] it was 7.72%. In addition, the Percent Effect is 13.4% in [7], 3.68% in experiment [8], 12.8% in experiment [9] and -11% in experiment [10].
